The record followed here is PubChem BioAssay (NCATS).

A number with no mark means an inactive call. Inconclusive results are not listed. Activity calls are given as the source filed them. Unless noted, calls follow the shape of the dose curve; as a rule, active = well fitted curve in the direction sought with a large enough effect; inconclusive = small, poorly fitted or top-dose-only effect, or another doubt; inactive = no such curve, though single readings can be large; an effect the other way counts as inactive or inconclusive.

The target in test [1] is Cytochrome P450 1A2 (Homo sapiens) (UniProt P05177). Kind of test: p450-cyp1a2 (AID 410; calls by dose curve; also: potency is read from the fitted curve at half-maximal effect). In short, it runs like this: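 20nM CYP1A2 with 100uM Luciferin-ME (at Km) in 100mM KPO4; compound preincubated 10 min, NADPH regeneration added, 60 min at room temperature. Luciferin quantified by luminescence after detection reagent; normalized to 57 uM furafylline.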
Sequence of Cytochrome P450 1A2 (Homo sapiens) (P05177 whole entry, looked up): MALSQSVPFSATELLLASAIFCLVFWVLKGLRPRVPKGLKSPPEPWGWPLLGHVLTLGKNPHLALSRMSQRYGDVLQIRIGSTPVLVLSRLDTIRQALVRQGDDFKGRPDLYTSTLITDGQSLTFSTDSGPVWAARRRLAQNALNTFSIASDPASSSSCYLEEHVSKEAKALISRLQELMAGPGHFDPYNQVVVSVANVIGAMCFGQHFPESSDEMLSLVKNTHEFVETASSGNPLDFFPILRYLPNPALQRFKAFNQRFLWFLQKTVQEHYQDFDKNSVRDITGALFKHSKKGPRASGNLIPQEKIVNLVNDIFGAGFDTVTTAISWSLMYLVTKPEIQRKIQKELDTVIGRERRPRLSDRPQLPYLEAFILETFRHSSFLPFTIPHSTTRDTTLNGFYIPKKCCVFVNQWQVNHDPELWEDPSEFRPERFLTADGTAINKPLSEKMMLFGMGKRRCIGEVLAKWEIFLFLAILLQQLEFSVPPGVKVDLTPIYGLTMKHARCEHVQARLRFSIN
For test [2], the target named is Glucocorticoid receptor (Homo sapiens) (UniProt P04150). Kind of test: GR-GFP Redistribution (AID 450;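 active = compounds whose dose series gives a full or clear partial fitted curve of increased nuclear translocation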; also: potency is read from the fitted curve at half-maximal effect). The conditions noted are these: U2OS GR-GFP nuclear translocation, laser cytometry, 2 h.
Sequence of Glucocorticoid receptor (Homo sapiens) (P04150 whole entry, looked up, the tested form may be a part): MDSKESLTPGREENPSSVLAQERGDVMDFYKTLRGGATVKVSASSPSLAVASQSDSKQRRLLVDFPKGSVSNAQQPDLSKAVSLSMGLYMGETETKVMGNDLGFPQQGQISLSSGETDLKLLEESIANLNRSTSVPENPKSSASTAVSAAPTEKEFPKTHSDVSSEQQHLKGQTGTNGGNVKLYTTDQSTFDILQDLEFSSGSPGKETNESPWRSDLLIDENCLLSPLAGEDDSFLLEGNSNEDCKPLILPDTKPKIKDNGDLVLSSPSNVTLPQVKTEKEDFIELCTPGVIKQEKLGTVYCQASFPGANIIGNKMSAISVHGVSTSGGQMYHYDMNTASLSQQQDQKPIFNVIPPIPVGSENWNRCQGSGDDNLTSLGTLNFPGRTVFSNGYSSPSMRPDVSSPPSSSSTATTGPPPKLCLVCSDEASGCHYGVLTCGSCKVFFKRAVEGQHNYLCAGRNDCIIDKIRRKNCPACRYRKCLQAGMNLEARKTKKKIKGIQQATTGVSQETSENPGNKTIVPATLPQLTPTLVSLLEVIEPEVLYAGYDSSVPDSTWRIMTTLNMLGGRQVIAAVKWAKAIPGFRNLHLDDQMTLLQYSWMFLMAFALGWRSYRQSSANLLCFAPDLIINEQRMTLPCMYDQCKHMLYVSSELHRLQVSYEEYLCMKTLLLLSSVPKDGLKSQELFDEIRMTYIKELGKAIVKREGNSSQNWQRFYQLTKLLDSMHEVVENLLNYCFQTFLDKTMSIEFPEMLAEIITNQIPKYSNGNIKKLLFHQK
For test [3] the target is unchanged. The test can be described thus: GR-EFC Redistribution (AID 451; calls by dose curve; also: potency is read from the fitted curve at half-maximal effect). Conditions: CHO-K1 GR-EFC translocation, beta-gal luminescence, 2 h. In short, it runs like this: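 Translocation of GR-ED fusion to nuclear EA restores b-gal, read by luminescence after 1 h room-temperature detection. Engineered CHO-K1 biosensor cells, 1,000/well, exposed 2 h at 37 C to titrations up to 46 uM final.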

Test [4] concerns the target Mitogen-activated protein kinase 10 (Mus musculus) (UniProt Q61831). Kind of test: JNK3 AlphaScreen Assay (AID 530; active = well fitted curve in either direction with a large enough effect, not every such curve was filed as active;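 also: kinase came from lysate of stimulated human HepG2 cells; potency is read from the fitted curve at half-maximal effect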). In outline: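 Compound titrations were preincubated 15 minutes at room temperature with substrate, antibody and pre-activated JNK3-containing HepG2 lysate. Reactions were started with 10 uM ATP and stopped with EDTA-containing bead buffer for AlphaScreen detection.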
Background: In Alpha technology, singlet oxygen from a donor bead excites a nearby acceptor bead.

The target of test [5] is Cytochrome P450 2C9 (Homo sapiens) (UniProt P11712). The test can be described thus: qHTS Assay for Inhibitors and Substrates of Cytochrome P450 2C9 (AID 883). Also: potency is read from the fitted curve at half-maximal effect; nearly all actives have a fitted effect of over 60% in size. In outline: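 Turnover of Luciferin-H (100uM, KM) by 10nM human CYP2C9 was measured over 60 min at 37C with NADPH regeneration; inhibitors and some substrates reduce luminescence. Data normalized to sulphaphenazole 57uM.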
Sequence of Cytochrome P450 2C9 (Homo sapiens) (P11712 whole entry, looked up): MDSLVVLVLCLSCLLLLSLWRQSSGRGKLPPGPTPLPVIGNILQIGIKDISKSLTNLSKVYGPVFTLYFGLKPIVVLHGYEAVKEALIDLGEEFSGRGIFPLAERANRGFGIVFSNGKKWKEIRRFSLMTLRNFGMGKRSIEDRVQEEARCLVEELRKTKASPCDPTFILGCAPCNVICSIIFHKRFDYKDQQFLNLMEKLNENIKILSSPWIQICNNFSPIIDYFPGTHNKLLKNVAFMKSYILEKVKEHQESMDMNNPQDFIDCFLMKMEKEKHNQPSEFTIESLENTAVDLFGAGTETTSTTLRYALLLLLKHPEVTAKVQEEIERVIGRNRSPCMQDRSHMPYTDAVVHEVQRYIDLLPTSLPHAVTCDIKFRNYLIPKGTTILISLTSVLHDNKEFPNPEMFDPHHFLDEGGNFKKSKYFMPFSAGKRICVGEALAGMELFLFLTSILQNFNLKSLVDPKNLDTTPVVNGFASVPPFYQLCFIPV
In general terms: qHTS replaces the single test concentration by a dilution series.

In test [6] the target is Cytochrome P450 3A4 (Homo sapiens) (UniProt P08684). Kind of test: qHTS Assay for Inhibitors and Substrates of Cytochrome P450 3A4 (AID 884). Also: potency is read from the fitted curve at half-maximal effect; nearly all actives have a fitted effect of over 50% in size. In short, it runs like this: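 20 nM human CYP3A4 with 25 uM Luciferin-PPXE (at KM) in 200 mM KPO4, preincubated 10 min with compound; NADPH regeneration started a 60 min RT reaction. Luciferin detected by luminescence, normalized to 57 uM ketoconazole as full inhibition.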
Sequence of Cytochrome P450 3A4 (Homo sapiens) (P08684 whole entry, looked up): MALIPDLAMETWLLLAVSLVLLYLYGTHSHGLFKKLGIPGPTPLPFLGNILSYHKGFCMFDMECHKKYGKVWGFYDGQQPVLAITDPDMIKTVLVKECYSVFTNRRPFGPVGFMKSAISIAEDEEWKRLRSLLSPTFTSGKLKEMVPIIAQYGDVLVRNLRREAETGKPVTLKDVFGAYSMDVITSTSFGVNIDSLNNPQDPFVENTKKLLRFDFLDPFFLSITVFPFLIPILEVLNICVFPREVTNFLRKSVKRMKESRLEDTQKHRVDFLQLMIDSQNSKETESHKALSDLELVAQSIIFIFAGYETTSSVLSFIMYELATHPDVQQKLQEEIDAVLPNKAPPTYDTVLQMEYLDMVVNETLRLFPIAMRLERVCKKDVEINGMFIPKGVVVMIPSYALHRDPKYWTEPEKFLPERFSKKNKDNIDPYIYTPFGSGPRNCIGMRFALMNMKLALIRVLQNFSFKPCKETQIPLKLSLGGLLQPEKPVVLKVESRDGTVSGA

The target is the same in test [7]. The test can be described thus: qHTS Assay for Activators of Cytochrome P450 3A4 (AID 885). Also: nearly all actives have a fitted effect of over 65% in size. In outline:
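Steps: enzyme/substrate mix dispensed; compound added, 10 min RT; NADPH regeneration solution added, 60 min RT; luciferin detection buffer stops reaction; 20 min later luminescence measured.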

Test [8] addresses Cytochrome P450 2D6 (Homo sapiens) (UniProt P10635). Kind of test: qHTS Assay for Inhibitors and Substrates of Cytochrome P450 2D6 (AID 891). Also: potency is read from the fitted curve at half-maximal effect; nearly all actives have a fitted effect of over 60% in size. In short, it runs like this:
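Human CYP2D6 (5 nM) with 30 uM Luciferin-ME EGE (at Km) in 100 mM KPO4, compound preincubated 10 min, then NADPH regeneration system for 60 min at room temperature. Luciferin read by luminescence; normalized to 1.43 uM quinidine.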

Test [9] concerns the target Cytochrome P450 2C19 (Homo sapiens) (UniProt P33261). Kind of test: qHTS Assay for Inhibitors and Substrates of Cytochrome P450 2C19 (AID 899). Also: potency is read from the fitted curve at half-maximal effect; nearly all actives have a fitted effect of over 60% in size. In outline: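 Reactions contain 5nM enzyme, 10uM Luciferin-H EGE (KM) and 50mM KPO4; compound preincubates 10 min at 37C, NADPH regeneration starts turnover for 60 min. Luminescence after detection reagent gives activity.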
Test [10] concerns the target DNA dC->dU-editing enzyme APOBEC-3G (Homo sapiens) (UniProt Q9HC16). Kind of test: qHTS for inhibitors of Vif-A3G interactions: Validation (AID 588379). In short, it runs like this:
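HeLa cells stably expressing Vif and A3G-eYFP, 700 cells/well, incubated overnight at 37 deg C, then exposed to compound overnight at 37 deg C. Inhibition of Vif-mediated degradation read as increased yellow fluorescence (Ex 488/Em 500-530) by laser-scanning cytometry.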

Sequence of DNA dC->dU-editing enzyme APOBEC-3G (Homo sapiens) (Q9HC16 whole entry, looked up): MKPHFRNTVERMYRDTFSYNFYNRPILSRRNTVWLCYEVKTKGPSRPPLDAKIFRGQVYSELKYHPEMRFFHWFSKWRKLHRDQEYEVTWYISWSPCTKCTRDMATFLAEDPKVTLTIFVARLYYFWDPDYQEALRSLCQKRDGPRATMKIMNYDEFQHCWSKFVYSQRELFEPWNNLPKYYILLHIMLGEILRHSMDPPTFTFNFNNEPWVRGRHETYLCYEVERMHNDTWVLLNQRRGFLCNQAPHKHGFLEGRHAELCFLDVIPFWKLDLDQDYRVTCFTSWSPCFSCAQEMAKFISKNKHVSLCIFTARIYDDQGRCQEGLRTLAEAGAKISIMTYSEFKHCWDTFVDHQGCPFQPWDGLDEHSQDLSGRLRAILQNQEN
Sequence of Cytochrome P450 2C19 (Homo sapiens) (P33261 whole entry, looked up): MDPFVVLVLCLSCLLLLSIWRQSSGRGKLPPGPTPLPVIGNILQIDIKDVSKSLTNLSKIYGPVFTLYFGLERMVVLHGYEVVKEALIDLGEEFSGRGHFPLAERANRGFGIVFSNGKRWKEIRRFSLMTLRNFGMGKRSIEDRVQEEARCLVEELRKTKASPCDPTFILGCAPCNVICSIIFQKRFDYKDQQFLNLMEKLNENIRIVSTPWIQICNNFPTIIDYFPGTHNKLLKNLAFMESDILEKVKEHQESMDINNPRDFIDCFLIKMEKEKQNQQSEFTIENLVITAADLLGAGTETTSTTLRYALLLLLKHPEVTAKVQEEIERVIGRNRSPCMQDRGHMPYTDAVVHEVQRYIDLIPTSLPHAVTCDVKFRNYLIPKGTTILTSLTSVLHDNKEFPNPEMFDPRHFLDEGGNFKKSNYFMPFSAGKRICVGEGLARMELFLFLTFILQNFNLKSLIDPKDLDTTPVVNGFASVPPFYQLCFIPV
Sequence of Cytochrome P450 2D6 (Homo sapiens) (P10635 whole entry, looked up): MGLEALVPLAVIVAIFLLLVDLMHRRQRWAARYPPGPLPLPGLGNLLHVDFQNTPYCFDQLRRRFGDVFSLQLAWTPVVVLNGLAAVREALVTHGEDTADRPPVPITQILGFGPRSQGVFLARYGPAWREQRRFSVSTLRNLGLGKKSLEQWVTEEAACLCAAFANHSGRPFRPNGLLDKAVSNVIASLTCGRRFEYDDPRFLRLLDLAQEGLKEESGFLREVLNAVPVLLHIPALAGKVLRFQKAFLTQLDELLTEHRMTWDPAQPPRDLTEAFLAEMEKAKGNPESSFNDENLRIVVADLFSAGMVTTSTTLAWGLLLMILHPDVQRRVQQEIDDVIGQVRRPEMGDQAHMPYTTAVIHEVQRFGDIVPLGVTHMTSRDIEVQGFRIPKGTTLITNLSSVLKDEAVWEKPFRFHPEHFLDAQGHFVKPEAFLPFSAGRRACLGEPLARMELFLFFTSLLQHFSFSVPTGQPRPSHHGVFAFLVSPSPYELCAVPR

Turning to `COc1cc2cc3c4c(cc(OC)c(OC)c4c2cc1OC)CCN3C`, the Potency was 79.4 nM (active) in test [1]; greater than 46 µM in test [2]; greater than 46 µM in test [3]; 158 nM (active) in test [4]; 794 nM (active) in [5]; 3.98 µM (active) in test [6]. The figures for the Potency in [8] and in test [9] were 3.98 µM (active) and 50.1 nM (active), respectively. The molecule was classed as inactive in test [7] and in [10].
